We go through 90 molecules from ChEMBL document CHEMBL3988442, “University of Dundee, Small-Polar-MMV Screening Library” (2021).

Molecules are shown by their SMILES. The whole screen tested about 69,000 compounds, of which about 950 (1.4%) showed an effect of 50% or more. Many of the other results were omitted from the sample, so strong results are more common in it than they were.

The test concerns Mycobacterium tuberculosis. In words: Cornell M. t heat shock assay. Further: in the data most compounds retested in dose-response had high values. Further details: dose or concentration left out as unconfirmed. The test is classed as functional, organism-based.
For `O=C(O)C(F)(F)F.c1cc(CN2C[C@H](OCC3CCOCC3)[C@H]3COC[C@H]32)cs1`, the “Percent Effect” value was determined as 11.94%. For the molecule `COCCN1CCOCC2(C1)CN(C(=O)c1conc1C)CCO2.O=C(O)C(F)(F)F` (stereo not given), the “Percent Effect” value is 15.5%.

For `Cc1cccc(CN2CCO[C@H]3[C@@H](OCc4ccncc4)CC[C@@H]32)n1.O=C(O)C(F)(F)F.O=C(O)C(F)(F)F.O=C(O)C(F)(F)F`, the “Percent Effect” value is reported as -9.598%. The figure for `CC(C)Cc1cc(C(=O)NCC(O)CN2CCCCCC2)on1` (stereo not given) is -12.74%; for `Cc1cc(Nc2cnccn2)cc(C2CCCN2)n1` (stereo not given) it is -16.58%. The figure for `Cc1nnc(N2CCOC(C)(C(=O)N(C)C)C2)c2ccccc12` (stereo not given) is 0.5691%.

`CC(Cn1cccn1)NCc1csc(-c2ncccn2)n1` (stereo not given): the “Percent Effect” value is -0.311%. The figure for `Cn1cc(CN2CC[C@]3(C[C@H](Oc4ccccn4)CO3)C2)cn1.O=C(O)C(F)(F)F.O=C(O)C(F)(F)F` is 21.89%.

For the molecule `COCCNc1nc(-n2nc(C)cc2C)nc2sc3c(c12)CCCC3`, the “Percent Effect” value is reported as 40.33%. Under `Cc1n[nH]c(C(=O)NCc2ccnc(OCC(F)(F)F)c2)c1Br` stands 65.15%; under `CCC(=O)Nc1ccc2c(c1)C1(CCOCC1)CN2CCF.O=C(O)C(F)(F)F`, 28.61%; under `CC(=O)N1C[C@@H]2CC[C@H](C1)N(S(=O)(=O)c1cc(F)ccc1C)C2`, -2.155%. The figure for `Cc1cc(=O)[nH]c(-n2nc(-c3ccccc3)cc2N)n1` is 105.3%; for `CCOCC1CN(C(=O)c2cscn2)Cc2cn(C)nc21.O=C(O)C(F)(F)F` (stereo not given) it is -37.83%. Under `CC(C)Nc1nc(N2CCCC2)nc2c1CN(C)CC2` stands 4.665%; under `I.c1ccc(Sc2ccc3c(c2)OCO3)c(CNC2=NCCN2)c1`, 5.756%; under `Cl.O[C@@H]1CN(Cc2ccc(F)c(F)c2)CC[C@H]1NCc1ccccn1`, -13.15%. As for `Cn1cc(NC(=O)CCc2ccsc2)ccc1=O`, the “Percent Effect” value was 27.26%. The figure for `Cc1noc(C)c1CN1CCO[C@H]2CN(Cc3cncn3C)C[C@H]21.O=C(O)C(F)(F)F.O=C(O)C(F)(F)F` is -21.37%; for `Cl.c1cc(CNCc2cccc3c2OCCCO3)cc(Cn2cncn2)c1` it is -3.738%. The figure for `Cc1nc(CN(C)C)cc(N2CCCC(COc3ccc(F)cc3)C2)n1` (stereo not given) is 82.2%.

Take `O=C(O)C(F)(F)F.O=C(c1c[nH]cn1)N1CCC(F)(F)C2(CCN(c3cccc(F)c3)C2)C1` (stereo not given): the “Percent Effect” value stood at 53.67%. Turning to `Cn1cc(-c2nc(CN3CCN(CCO)CC3)cs2)cn1`, the “Percent Effect” value is 7.212%. Under `CC(C)n1ccnc1CN1CCOC(CC2CCCCC2)C1` (stereo not given) stands 50.37%; under `Fc1cnc(N2CCCC3(COCCN(c4nccs4)C3)C2)nc1.O=C(O)C(F)(F)F.O=C(O)C(F)(F)F` (stereo not given), 4.049%; under `O=C(O)C(F)(F)F.O=C(c1ncccn1)N1CCC[C@]2(C[C@@H](Oc3ncccc3F)CO2)C1`, -26.7%. Under `c1ccc(N2CCCC2)c(NCc2ccncc2)c1` stands -19.28%. The figure for `COc1ccccc1C(NCc1ccc(SC)cc1)c1nccn1C` (stereo not given) is 111.2%; for `CCOC(=O)c1n[nH]cc1-c1cncn1CCCn1nc(C)cc1C.Cl` it is 8.544%; for `O=C(O)C(F)(F)F.O=C(O)C(F)(F)F.c1cnn(Cc2nnc3n2CCCN(Cc2ccsc2)C3)c1` it is -42.35%.

Turning to `O=C(O)C(F)(F)F.c1ncn(Cc2cnc3n2CCN(Cc2ccsc2)CC3)n1`, the “Percent Effect” value was -8.028%. The figure for `O=C(O)C(F)(F)F.O=C(O)C(F)(F)F.c1cncc(N2CCOCC3(CCCN(Cc4cccs4)C3)C2)c1` (stereo not given) is -22.26%.

Take `Cc1noc(C)c1CN1CCc2c(CNc3nccs3)n[nH]c2C1.O=C(O)C(F)(F)F`: the “Percent Effect” value came out at 8.041%. Under `CN(C(=O)C1CCOCC1)[C@@H]1CCC[C@@H](N2CCOCC2)[C@@H]1O` stands -10.17%; under `Cc1ccc(N(CC(=O)N2CCCCC2)C(=O)C2CCCO2)cc1` (stereo not given), -0.08324%. The figure for `CCCc1cc(NCCn2cccn2)n2ncnc2n1` is 8.061%; for `CNc1cc(CCNC(=O)CC(C)C)nc(-c2ccccn2)n1` it is 36.61%; for `Cc1noc(C)c1CN1C(=O)[C@H]2CC[C@@H]1CN(Cc1cccnc1N)C2` it is 4.913%. For the molecule `CCN1C(=O)CC(N(C)Cc2nc3ccccc3c(=O)[nH]2)C1=O` (stereo not given), the “Percent Effect” value is reported as 16.93%. With `Cc1[nH]c2ccccc2c1-c1ccnc(N[C@@H](C)CO)n1`, the “Percent Effect” value is on record as -31.62%. The figure for `Cc1cccc(CN2C[C@@H]3COC[C@]3(CNC(=O)c3ccccc3)C2)n1.O=C(O)C(F)(F)F.O=C(O)C(F)(F)F` is -15.75%. Under `O=C(O)C(F)(F)F.O=C(O)C(F)(F)F.O=C1CC[C@]2(CC[C@@H](NCc3cccnc3)CC2)N1Cc1ccccc1` stands -11.79%; under `Cc1cnn(CC2CCCCN2Cc2nc(C)c3ccccc3n2)c1` (stereo not given), 67.77%; under `Cc1cc(NCc2ccc(CO)cc2)n2nc(C)cc2n1`, 10.67%. Consider `CC1=C(C#N)C(=O)N(C)C(=O)/C1=C\C1=Cc2ccccc2OC1`, for which the “Percent Effect” value is recorded as -26.04%.

`Cc1nc(CN2C[C@@H](CN3CCOCC3)[C@@H](CO)C2)c2ccccn12`: the “Percent Effect” value is on record as 1.211%. Turning to `CCc1nnc2n1CCN(Cc1ncc(-c3ccccc3)o1)C2`, the “Percent Effect” value is listed as 76.57%.

Turning to `Cc1cc(C(=O)NCc2ccco2)nn1C`, the “Percent Effect” value amounted to 12.62%.

For `COCC1CC2(CCN(c3cccc(C)n3)CC2)CN1C(C)C.O=C(O)C(F)(F)F.O=C(O)C(F)(F)F` (stereo not given), the “Percent Effect” value is given as 24.58%. The figure for `O=C(c1cnc(-c2noc3cc(N4CCCC4)ccc23)s1)N1CCCC1` is -6.808%. With `CNC(=O)C1Cn2ccnc2C2(CCN(Cc3nccs3)CC2)O1.O=C(O)C(F)(F)F.O=C(O)C(F)(F)F` (stereo not given), the “Percent Effect” value is on record as -22.49%. The figure for `Cc1ccc(C(=O)Nc2cn[nH]c2)cc1` is -8.204%; for `Cc1nnc(NCc2ccccc2F)c(C#N)c1C` it is 88.29%. The figure for `CCc1noc(CNc2c(F)cccc2-n2cccn2)n1` is -3.038%; for `CNc1oc(-c2ccc(S(=O)(=O)N(C)C)o2)nc1C#N` it is -18.56%.

For `O=C(C1CC(F)(F)C1)N1C[C@@H]2CN(CC3CCCC3)CCO[C@@H]2C1.O=C(O)C(F)(F)F`, the “Percent Effect” value is listed as -23.11%. The figure for `COCCN1C[C@H]2CC[C@@H]1CN(Cc1ccc3ccccc3n1)C2` is 46.17%; for `N#Cc1ccc(C(=O)NCCCNc2ccc(C(F)(F)F)cn2)cc1` it is 28.89%.

For `CS(=O)(=O)c1nccn1Cc1ccc(C(N)=O)cc1`, the “Percent Effect” value was 2.892%. The figure for `CC(C)CN1C(=O)C2(CCN(Cc3ccc(F)cc3)C2)c2ccccc21` (stereo not given) is 17.34%; for `COc1ccc(-c2nc(CNC(C)Cn3cccn3)cs2)cc1` (stereo not given) it is 58.05%.

In the case of `CN1CCC(c2nnc3ccc(C(=O)NC4CCCC4)cn23)C1.O=C(O)C(F)(F)F` (stereo not given), the “Percent Effect” value is recorded as -23.72%. `O=C(O)C(F)(F)F.O=C(c1cc[nH]n1)N1CCc2onc(COc3cccnc3)c2C1`: the “Percent Effect” value worked out at 4.696%. The figure for `CC(C)c1nnc2n1CC(CNCc1ccncc1)CC2` (stereo not given) is 107%; for `O=S(=O)(C/C=C/c1ccccc1)Cc1nc(C2CC2)no1` it is 19.84%. Under `NC(=O)NC(=O)CCN1CCN(CC2CC2)c2ccccc21` stands -11.96%.

For `CNc1cc(CCNS(=O)(=O)c2ccccc2)nc(-c2ccccn2)n1`, the “Percent Effect” value is recorded as 99.14%. Under `Cn1nccc1-c1nnn2c1COCC(CNCC1CC1)C2.O=C(O)C(F)(F)F.O=C(O)C(F)(F)F` (stereo not given) stands 30.33%; under `CNc1ncc2c(n1)CN(CCc1ccc(F)cc1)C2=O`, -20.93%. The figure for `O=C(N1CCCC1)N1CCC[C@]2(C[C@@H](Oc3ncccc3F)CO2)C1.O=C(O)C(F)(F)F` is -4.547%.

With `COCCN1C[C@@H]2CCCO[C@@H]2[C@H](N(C)Cc2ccco2)C1.O=C(O)C(F)(F)F.O=C(O)C(F)(F)F`, the “Percent Effect” value is reported as 1.752%.

For `Cc1cc(CCC(=O)N(C)C)nc(C2CCCCN2)n1.Cl.Cl` (stereo not given), the “Percent Effect” value is recorded as -7.222%.

As to `O=C(c1ccc2[nH]ccc2c1)N1CCn2cnc(COCC3CC3)c2C1`, the “Percent Effect” value was found to be 54.29%. Under `Cc1ccc(CN(CCCn2ccnc2)Cc2ccccc2O)s1.O=C(O)CC(O)(CC(=O)O)C(=O)O` stands 35.85%. Under `Cc1oncc1C(=O)N[C@@H]1CN(C2CCC2)C[C@@H]2CCCO[C@@H]21.O=C(O)C(F)(F)F` stands 25.58%. Under `NC(=O)NC(=O)CCN1CCCN(c2nccs2)CC1` stands 91.9%. Take `CCOc1ccc(Cl)cc1C1CCCN1.Cl` (stereo not given): the “Percent Effect” value was -11.35%.

Take `Cl.c1cc(CNCc2ccc(Cn3cncn3)cc2)c2c(c1)OCCO2`: the “Percent Effect” value was -1.246%. Under `O=C(CC1CC1)N1CCC2(COCc3cnc(N4CCOCC4)nc32)C1` (stereo not given) stands 6.453%; under `Cc1nc(C)n(CC2CCCN(c3ncnc4sccc34)C2)n1` (stereo not given), 24.39%; under `CNC(C)Cc1ccccc1Sc1ccc(O)cc1.Cl` (stereo not given), 5.856%. On to `CN(CCCO)Cc1cc(Cl)ccc1OCC(O)CN1CCCCCC1` (stereo not given), for which the “Percent Effect” value is 44.14%. Consider `Cc1c(NC(=O)c2cccc(Br)c2)c(C(=O)N(C)C)nn1C`, for which the “Percent Effect” value was found to be -8.879%.

As to `CC(C)(C)n1cc(C(=O)NCCCn2ccnc2)c2cccnc21`, the “Percent Effect” value is -4.729%.

Turning to `COCCN1CCC2(CCN(c3ncccn3)CC2)C1=O.O=C(O)C(F)(F)F`, the “Percent Effect” value was determined as -21.42%. The figure for `Cl.Cl.NCC1[C@H]2CN(Cc3ccccc3F)C[C@@H]12` (stereo not given in full) is -12.63%; for `Clc1ccc2cccnc2c1CN1CCCC1Cn1cncn1` (stereo not given) it is 52.22%. The figure for `CCc1ccc(C(C)NCc2nccn2Cc2ccccc2)o1` (stereo not given) is 91.1%; for `O=C(CCc1nnc(-c2ccccc2)o1)N1CCCC1c1ccc[nH]1` (stereo not given) it is -1.66%; for `COc1cccc(CC(=O)N2CC[C@@H]3[C@H](CC2)N(C)CCS3(=O)=O)c1.O=C(O)C(F)(F)F` it is 5.677%.
